The list is not random: actives were taken first. Their share in the collection is about 3.5%.
MITF primary: MITF inhibitors, primary screen, biochemical, AlphaScreen, human; inhibition, % at 2.6 µM; Microphthalmia-associated transcription factor (Homo sapiens), O75030; AlphaScreen MITF homodimerization, bead proximity signal; actives 0.91% (n = 650,000); in the data active = inhibition above about 50%
GPR151 ag: activators of human GPR151, primary screen, cell-based, PathHunter beta-arrestin, luminescence; G-protein coupled receptor 151 (Homo sapiens), Q8TDV0; PathHunter beta-arrestin GPR151 cells; activation, % at 11.2 µM; actives 1% (n = 650,000); AID 1508602, 2020; in the data active = activation above about 4.9%
FBW7 act: FBW7 E3 ligase activators, primary screen, biochemical, AlphaScreen, human; normalized activity (activation), % at 26.1 µM; AID 1259310, 2017; actives 0.13% (n = 650,000); AlphaScreen FBW7–phospho-cyclin E peptide binding, activator screen; in the data active = normalized activity above about 1.9%;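 note: purified mutant Fbw7 with reduced substrate affinity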
Target sequence (Q969H0 whole entry, looked up): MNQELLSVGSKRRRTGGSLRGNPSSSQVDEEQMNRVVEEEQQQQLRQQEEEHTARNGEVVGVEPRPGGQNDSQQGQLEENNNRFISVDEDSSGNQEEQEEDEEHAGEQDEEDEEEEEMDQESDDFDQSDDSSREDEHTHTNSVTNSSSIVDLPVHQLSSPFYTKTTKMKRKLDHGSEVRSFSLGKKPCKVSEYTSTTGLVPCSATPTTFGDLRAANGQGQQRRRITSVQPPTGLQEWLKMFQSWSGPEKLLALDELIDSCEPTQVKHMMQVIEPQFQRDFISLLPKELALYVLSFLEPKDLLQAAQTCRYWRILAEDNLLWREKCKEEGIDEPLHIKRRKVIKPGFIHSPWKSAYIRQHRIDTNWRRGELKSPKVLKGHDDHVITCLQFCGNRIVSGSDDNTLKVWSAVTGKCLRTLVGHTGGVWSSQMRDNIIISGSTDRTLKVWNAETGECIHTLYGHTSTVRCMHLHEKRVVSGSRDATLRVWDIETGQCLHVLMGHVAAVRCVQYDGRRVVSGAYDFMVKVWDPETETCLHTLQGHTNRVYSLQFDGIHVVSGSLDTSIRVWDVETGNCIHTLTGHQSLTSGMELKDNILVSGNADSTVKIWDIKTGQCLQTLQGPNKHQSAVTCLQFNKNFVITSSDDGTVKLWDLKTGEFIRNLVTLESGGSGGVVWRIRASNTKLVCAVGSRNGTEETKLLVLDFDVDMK
TEAD-YAP inh: TEAD-YAP interaction inhibition, primary screen, TEAD-YAP interaction inhibitor project, luminescence, HEK-TIYL cells; TEAD-Gal4/YAP UAS-luciferase luminescence; inhibition, % at 9.12 µM; actives 1.4% (n = 640,000); AID 1259422, 2018; in the data active = inhibition above about 32%
GPR151 confirm: GPR151 activators, triplicate retest, confirmation, cell-based, PathHunter beta-arrestin, luminescence; shares compounds with GPR151 ag; GPR151 PathHunter beta-arrestin cells, 90 min; % of EA-reagent control over plate median; activation, % at 11.2 µM; 6,700 tested, under 10 active; AID 1508609, 2020;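 active = mean percent activation across replicates above the confirmation screen cutoff of 4.91%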
GPR119 counter: GPR119 activators in beta-arrestin cells, counter-screen for GPR151 activator project, cell-based, PathHunter beta-arrestin, luminescence, triplicate | shares compounds with GPR151 ag | 90 min; 0 = compound-well median, 100 = enzyme-acceptor control | activation, % at 11.2 µM | actives 0.3% (n = 6,700) | AID 1508611, 2020;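 active = mean percent activation in the counterscreen above 29.09%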;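 note: counterscreen on off-target GPR119 to flag nonselective hits from the GPR151 activator screen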
A number is an active result; . = inactive; / = no result shown.

SMILES	MITF primary	GPR151 ag	FBW7 act	TEAD-YAP inh	GPR151 confirm	GPR119 counter
O=C(NCCCS(=O)(=O)N1CCc2ccccc2C1)c1ccc(F)cc1F	.	.	.	.	/	/
CN1C(=O)/C(=C/c2ccccc2OS(C)(=O)=O)SC1=S	.	5.7	.	.	.	.
COc1ccc(CCNC(=O)CSc2nc3ccccc3c(=O)n2CCc2ccc(OC)c(OC)c2)cc1OC	.	.	.	.	/	/
CN(Cc1ccc(OCC(O)CN2CCc3ccccc3C2)cc1)Cc1nccs1 (configuration not stated)	.	5.6	.	.	.	.
COc1cc(NC(=O)c2cc([N+](=O)[O-])ccc2N2CCN(C)CC2)c2ncccc2c1	.	.	.	.	/	/
COc1ccc(NS(=O)(=O)c2cc(C(=O)Nc3ccccc3)ccc2OC)cc1	.	.	.	.	/	/
CCCCNC(=O)C1C2C=CC3(CN(Cc4ccccc4Cl)C(=O)C13)O2 (configuration not stated)	.	5.7	.	.	.	.
O=C(Cn1ccc(=NCc2ccccc2)cc1)c1ccc(Cl)cc1	.	.	.	.	/	/
COc1ccc(Nc2cc(C)nc3ccc(OC)cc23)cc1	.	.	.	.	/	/
C/C(=N/O)c1ccc(NC2=C(N3CCCC3)C(=O)c3ccccc3C2=O)cc1	.	5.9	.	.	.	.
Cc1nc2ccccn2c1C(=O)NCCCN1CCOCC1	.	4.9	.	.	.	.
O=C1CCc2cc(S(=O)(=O)NC(Cc3ccccc3)C(=O)O)ccc2N1 (configuration not stated)	.	.	.	.	/	/
O=C1c2cc3ccccc3c(-c3ccccc3)c2C(=O)N1c1ccccc1-c1ccccc1	.	.	.	.	/	/
Cc1ccc2nc(-c3cc4ccccc4oc3=O)cn2c1	.	.	.	.	/	/
CC(C)C[C@H]1C(=O)N2CCN(Cc3cn(C)nc3-c3ccccc3)C[C@@H]2C(=O)N1C	.	.	.	.	/	/
O=S(=O)(NCC(NCc1ccccc1)c1ccccc1)c1ccc(Cl)cc1 (configuration not stated)	.	.	.	.	/	/
CCOc1ccc(NC(=O)CNC(=O)c2ccccc2Cl)cc1	.	.	.	.	/	/
O=C(c1ccncc1)c1ccc(Cl)c([N+](=O)[O-])c1	.	.	.	.	/	/
Cc1ccc(-c2cccc(CN3CCN(C)C(CCO)C3)c2)o1 (configuration not stated)	.	8.8	.	.	.	.
Cc1ccccc1CN1CCCN(C)CC1	.	.	.	.	/	/
COc1ccc(/C=N/NC(=O)CCC(=O)Nc2ccc(Cl)cc2C)cc1	.	5.3	.	.	.	.
O=C(CSc1nnnn1-c1ccccc1)Nc1ccc(OC(F)(F)F)cc1	.	7.7	.	.	.	.
COc1cccc(OC)c1C(=O)OCC(=O)C12CC3CC(CC(C3)C1)C2	.	.	.	.	/	/
O=C(N/N=C/c1ccc(OC2CSC2)cc1)c1cc2ccccc2cc1O	.	.	.	.	/	/
Cc1sc(NC(=O)CCS(=O)(=O)c2ccc(Cl)cc2)c(C#N)c1C	.	5.2	.	.	.	.
SMILES	MITF primary	GPR151 ag	FBW7 act	TEAD-YAP inh	GPR151 confirm	GPR119 counter
COc1ccc(C=O)cc1OC(=O)c1cccc2ccccc12	.	10.2	.	.	.	.
COc1cc(Nc2cc(C)nc(Nc3cccnc3)n2)cc(OC)c1OC	.	.	.	.	/	/
COc1cccc(/C=C/c2nc3ccccc3c(=O)n2-c2ccc(NC(C)=O)cc2)c1OC	.	5.6	.	.	.	.
CC(C)(C)C(=O)Nc1nnc(SCC(N)=O)s1	.	5.2	.	.	.	.
COc1ccccc1/C=C/CN1CCN(Cc2cccs2)C(CCO)C1 (configuration not stated)	.	6.9	.	.	.	.
O=C(NCC(c1ccco1)N1CCOCC1)c1ccc(F)cc1 (configuration not stated)	.	5.4	.	.	.	.
CCOc1ccccc1/C=C1\N=C(c2cccc(C)c2)OC1=O	.	9.7	.	.	.	.
O=C(c1nc2ccc(Cl)cn2c1CNCC1COCCO1)N1CCc2ccccc2C1 (configuration not stated)	.	9.8	.	.	.	.
N[n+]1cnn(CC(=O)c2ccc(Cl)cc2Cl)c1	.	.	.	.	/	/
Cc1ccccc1C(=O)NC(=S)Nc1ccc(Cc2ccncc2)cc1	.	18.7	.	.	.	.
Cc1cc(C)cc(CC(CC(=O)O)C(=O)O)c1 (configuration not stated)	.	.	.	.	/	/
C=CCN=C1CC(C)(C)CC(=O)/C1=C(/O)c1ccccc1	.	.	.	.	/	/
C=CCn1c(SCC(=O)Nc2sc3c(c2C(=O)OCC)CCCCC3)nc2sc(-c3ccccc3)cc2c1=O	.	6.3	.	.	.	.
Cn1nccc1Nc1cc(C(=O)NCCOc2ccccc2)c2ccccc2n1	.	5.3	.	.	.	.
O=C1NC(=S)NC(=O)C1=Cc1cccc(OCc2ccc(C(=O)O)cc2)c1	.	.	.	.	/	/
COCCNCCOCCOc1cccc(Cl)c1Cl	.	.	.	.	/	/
CSc1cccc(NC(=O)C2C3C=CC4(O3)C2C(=O)N(C(C)C)C4C(=O)NC2CCCC(C)C2C)c1 (configuration not stated)	.	5.8	.	.	.	.
Cc1cccc(NC(=O)CN(C2=NC3CS(=O)(=O)CC3S2)c2ccccc2)c1 (configuration not stated)	.	.	.	.	/	/
CN(C)CCCN1C(=O)C(=O)/C(=C(\O)c2ccc(F)cc2)C1c1ccccc1 (configuration not stated)	.	.	.	.	/	/
C/C(=N/NC(=O)c1ccc(O)c(O)c1)c1ccc(C)cc1	.	.	.	.	/	/
CC(CC(=O)Nc1ccc(F)cc1Cl)S(=O)(=O)c1ccc2c(c1)OCC(=O)N2 (configuration not stated)	.	7.7	.	.	.	.
COc1ccccc1NC(=O)C1=C(C)NC(SCC(=O)Nc2cc(C)ccc2C)=C(C#N)C1c1ccc(C)o1 (configuration not stated)	.	.	.	.	/	/
CC1CCC2(CC1)NC(=O)N(CC(=O)c1ccc(F)c(F)c1)C2=O (configuration not stated)	.	.	.	.	/	/
COc1ccc(C(=O)N/N=C/c2ccc(O)cc2O)cc1	.	.	.	.	/	/
O=C1CC(=O)Nc2cc(S(=O)(=O)N3CCn4c3nc3ccccc34)ccc2N1	.	5.9	.	.	.	.
Cc1ccc2nc(Cl)c(C3CC(c4ccc(Br)cc4)=NN3S(C)(=O)=O)cc2c1 (configuration not stated)	.	5.1	.	.	.	.
Cc1nnc(NC(=O)c2ccc3c(c2)C(=O)N(CC2CCCO2)C3=O)s1 (configuration not stated)	.	6.9	.	.	.	.
